In PubChem BioAssay (NCI):
Compounds without any hit were thinned out: in the full panel of roughly 79,000, 15% have a hit. Calls of active or inactive are those of the source. Rule as the data show it: active = growth inhibition above about 70%; inactive = the rest.

What was measured:
[1] = NCI Yeast Anticancer Drug Screen. Data for the rad52 strain (AID 147);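 also: 0% = growth of vehicle-treated control cultures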; conditions: S. cerevisiae rad52 mutant growth inhibition, active compounds read high
How it was run: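 Inhibition of yeast growth, referenced to vehicle controls, was the measured output for a strain with defective DNA damage repair.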

[2] = NCI Yeast Anticancer Drug Screen. Data for the wt1 strain (AID 149);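 also: 0% = growth of vehicle-treated wt1 cultures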; conditions: S. cerevisiae wt1 strain (SPY 50644) growth inhibition, active compounds read high
How it was run: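 Each compound is tested on wt1 yeast and the loss of growth versus vehicle gives the inhibition value.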

[3] = NCI Yeast Anticancer Drug Screen. Data for the rad50EPP+ strain (AID 151);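 also: 0% = growth of vehicle-treated control cultures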; conditions: S. cerevisiae rad50 mutant strain, active compounds read high
How it was run: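 Genetically defined yeast (rad50EPP+, DNA damage repair alteration) is grown with compound, and inhibition of growth is expressed relative to vehicle-treated controls.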

[4] = NCI Yeast Anticancer Drug Screen. Data for the mgt1 strain (AID 153); conditions: S. cerevisiae mgt1 mutant growth inhibition, active compounds read high
How it was run: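 In the mgt1 strain, test compounds were added and growth inhibition was determined relative to vehicle-treated controls.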

[5] = NCI Yeast Anticancer Drug Screen. Data for the rad50 strain (AID 155);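 also: 0% = growth of vehicle-only cultures of the same strain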; conditions: S. cerevisiae rad50 strain growth inhibition, active compounds read high
How it was run: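 Vehicle-treated cultures provide the reference for the growth inhibition reported for compound-exposed, repair-deficient yeast.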

[6] = NCI Yeast Anticancer Drug Screen. Data for the mec2-1 strain (AID 157); conditions: S. cerevisiae mec2-1 strain, active compounds read high
How it was run: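 Each compound was tested on mec2-1 yeast, a strain altered in DNA damage repair or cell cycle control. Growth inhibition is reported relative to vehicle.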

[7] = NCI Yeast Anticancer Drug Screen. Data for the sgs1 mgt1 strain (AID 161);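 also: 0% = growth of cultures given vehicle only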; conditions: S. cerevisiae sgs1 mgt1 strain, active compounds read high
How it was run: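 Test agents were incubated with a DNA-repair-mutant yeast strain. Growth was then read and compared against vehicle-treated controls.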

[8] = NCI Yeast Anticancer Drug Screen. Data for the cln2 rad14 strain (AID 165);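 also: 0% = growth equal to vehicle treated cultures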; conditions: S. cerevisiae cln2 rad14 strain, active compounds read high
How it was run: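 Test compounds were added to cln2 rad14 yeast cultures; inhibition of growth was then determined by comparison with vehicle treatment.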

[9] = NCI Yeast Anticancer Drug Screen. Data for the bub3 strain (AID 167); conditions: S. cerevisiae bub3 mutant strain, active compounds read high
How it was run: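 Mutant yeast screening strain plus compound; vehicle-treated cultures serve as the 0% inhibition reference.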

[10] = NCI Yeast Anticancer Drug Screen. Data for the wt2 strain (AID 169); conditions: S. cerevisiae wt2 strain growth inhibition, active compounds read high
How it was run: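 The panel's yeast strains carry defined changes in DNA repair or cell cycle genes. Each strain is grown with compound, and growth loss is scored relative to vehicle.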

[11] = NCI Yeast Anticancer Drug Screen. Data for the mlh1 strain (AID 171);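 also: 0% = growth of vehicle-treated control cultures of the same strain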; conditions: S. cerevisiae mlh1 strain growth inhibition, active compounds read high
How it was run: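 Inhibition values reflect reduced yeast growth in the presence of compound, referenced to vehicle controls, using a strain chosen for its alteration in DNA repair or cell cycle control.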

[12] = NCI Yeast Anticancer Drug Screen. Data for the sgs1 strain (AID 173);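 also: 0% = growth of vehicle-only control cultures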; conditions: S. cerevisiae sgs1 mutant, active compounds read high
How it was run: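 Vehicle-treated cultures served as reference for growth inhibition of a yeast strain altered in DNA damage repair or cell cycle control after compound exposure.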

[13] = NCI Yeast Anticancer Drug Screen. Data for the mlh1 rad18 strain (AID 175); conditions: S. cerevisiae mlh1 rad18 strain growth inhibition, active compounds read high
How it was run: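 Inhibition values reflect reduced growth of mutant yeast versus vehicle-treated controls following compound exposure; the mutations affect DNA damage repair.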

[14] = NCI Yeast Anticancer Drug Screen. Data for the rad14 strain (AID 159);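 also: 0% = growth of vehicle-treated control cultures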; conditions: S. cerevisiae rad14 strain growth inhibition, active compounds read high
How it was run: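 Inhibition of growth is reported for a repair-deficient yeast mutant following compound treatment, calculated relative to cultures that received vehicle.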

[15] = NCI Yeast Anticancer Drug Screen. Data for the CLN2oe strain (AID 163);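 also: 0% = growth of vehicle-only control cultures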; conditions: S. cerevisiae CLN2oe strain, active compounds read high
How it was run: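 First, the altered yeast strain was treated with each compound; second, its growth was measured; finally, inhibition was derived by comparison with vehicle controls.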

[16] = NCI Yeast Anticancer Drug Screen. Data for the rad18 strain (AID 177); conditions: S. cerevisiae rad18 mutant growth inhibition, active compounds read high
How it was run: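 Steps: expose repair-mutant yeast to compound; measure growth; express as inhibition relative to vehicle control.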

[17] = at 5.0 µM (retest, dose inferred, filed as 0.5)
[18] = at 50.0 µM (retest, dose inferred, filed as 5.0)

Measured: growth inhibition

COc1cc(C2SCC(=O)N2c2ccc(-c3ccc(-n4c(-c5ccccc5)nc5ccccc5c4=O)cc3)cc2)ccc1O (stereo unspecified)
inactive: [1]; at 1.2 µM -2% | [1]; at 3.7 µM 0% | [1]; at 11.0 µM 2% | [1]; at 33.0 µM 6% | [1]; at 100.0 µM 16% | [2]; at 1.2 µM -2% | [2]; at 3.7 µM -2% | [2]; at 11.0 µM -1% | [2]; at 33.0 µM -4% | [2]; at 100.0 µM -8% | [3]; at 1.2 µM 3% | [3]; at 3.7 µM 13% | [3]; at 11.0 µM 19% | [3]; at 33.0 µM 27% | [3]; at 100.0 µM 27% | [4]; at 1.2 µM 1% | [4]; at 3.7 µM 1% | [4]; at 11.0 µM 0% | [4]; at 33.0 µM 2% | [4]; at 100.0 µM 28% | [5]; at 1.2 µM -4% | [5]; at 3.7 µM -1% | [5]; [17] -11% | [5]; at 11.0 µM 0% | [5]; at 33.0 µM 8% | [5]; [18] 35% | [5]; at 50.0 µM 58.4% | [5]; at 100.0 µM 21% | [6]; at 1.2 µM 0% | [6]; at 3.7 µM -1% | [6]; [17] -11% | [6]; at 11.0 µM 0% | [6]; at 33.0 µM 2% | [6]; [18] 21% | [6]; at 50.0 µM 34% | [6]; at 100.0 µM 9% | [7]; [17] -7% | [7]; [18] 31% | [7]; at 50.0 µM 65% | [8]; [17] -9% | [8]; [18] 10% | [8]; at 50.0 µM 25.7% | [9]; at 1.2 µM 1% | [9]; at 3.7 µM 9% | [9]; [17] -14% | [9]; at 11.0 µM 19% | [9]; at 33.0 µM 23% | [9]; [18] 69% | [9]; at 100.0 µM 41% | [10]; at 1.2 µM -2% | [10]; at 3.7 µM -2% | [10]; at 11.0 µM -2% | [10]; at 33.0 µM -2% | [10]; at 100.0 µM 4% | [11]; at 1.2 µM -2% | [11]; at 3.7 µM 1% | [11]; at 11.0 µM 1% | [11]; at 33.0 µM 3% | [11]; at 100.0 µM 20% | [12]; at 1.2 µM -3% | [12]; at 3.7 µM 0% | [12]; at 11.0 µM 0% | [12]; at 33.0 µM 2% | [12]; at 100.0 µM 10% | [13]; [17] -14%
active: [9]; at 50.0 µM 82.3% | [13]; [18] 76% | [13]; at 50.0 µM 73.7%

CC(=O)Nc1ccc2c(c1)-c1ccccc1C2=O
inactive: [1]; at 1.2 µM -1% | [1]; at 3.7 µM 1% | [1]; at 11.0 µM 10% | [2]; at 1.2 µM -2% | [2]; at 3.7 µM -1% | [2]; at 11.0 µM -48% | [2]; at 33.0 µM 6% | [2]; at 100.0 µM 45% | [3]; at 1.2 µM -2% | [3]; at 3.7 µM -4% | [3]; at 11.0 µM 2% | [3]; at 33.0 µM 25% | [5]; at 1.2 µM -2% | [5]; at 3.7 µM 19% | [5]; [17] 2% | [5]; at 11.0 µM 20% | [5]; at 33.0 µM 68% | [5]; [18] 54% | [5]; at 50.0 µM 67.8% | [6]; at 1.2 µM -1% | [6]; at 3.7 µM 2% | [6]; [17] 7% | [6]; at 11.0 µM 4% | [6]; at 33.0 µM 15% | [6]; [18] 15% | [6]; at 50.0 µM 6.9% | [14]; at 1.2 µM -4% | [14]; at 3.7 µM -6% | [14]; at 11.0 µM -3% | [14]; at 33.0 µM 10% | [7]; [17] -3% | [7]; [18] 6% | [7]; at 50.0 µM 2.4% | [15]; at 1.2 µM -6% | [15]; at 3.7 µM -8% | [15]; at 11.0 µM -8% | [15]; at 33.0 µM -9% | [15]; at 100.0 µM 13% | [8]; [17] -3% | [8]; [18] 11% | [8]; at 50.0 µM -39.4% | [9]; at 1.2 µM 0% | [9]; at 3.7 µM -3% | [9]; [17] -3% | [9]; at 11.0 µM -1% | [9]; at 33.0 µM 7% | [9]; [18] -4% | [9]; at 50.0 µM -20.4% | [9]; at 100.0 µM 66% | [10]; at 1.2 µM -4% | [10]; at 3.7 µM 4% | [10]; at 11.0 µM -6% | [10]; at 33.0 µM 1% | [10]; at 100.0 µM 62% | [11]; at 1.2 µM -2% | [11]; at 3.7 µM -2% | [11]; at 11.0 µM 1% | [11]; at 33.0 µM 13% | [12]; at 1.2 µM -5% | [12]; at 3.7 µM -8% | [12]; at 11.0 µM -9% | [12]; at 33.0 µM 8% | [13]; [17] 1% | [13]; [18] 20% | [13]; at 50.0 µM -1.15% | [16]; at 1.2 µM -3% | [16]; at 3.7 µM -5% | [16]; at 11.0 µM -3% | [16]; at 33.0 µM 14%
active: [1]; at 33.0 µM 70% | [1]; at 100.0 µM 95% | [3]; at 100.0 µM 78% | [5]; at 100.0 µM 95% | [6]; at 100.0 µM 70% | [14]; at 100.0 µM 82% | [11]; at 100.0 µM 82% | [12]; at 100.0 µM 81% | [16]; at 100.0 µM 89%

O=C(Oc1ccc2c(c1)CN(Cc1ccccc1)CO2)c1ccccc1
active: [5]; at 50.0 µM 79.2% | [14]; at 100.0 µM 87% | [7]; at 50.0 µM 77.2% | [9]; at 50.0 µM 72.7%
inactive: [1]; at 1.2 µM -3% | [1]; at 3.7 µM 4% | [1]; at 11.0 µM 8% | [1]; at 33.0 µM 18% | [1]; at 100.0 µM 38% | [2]; at 1.2 µM 2% | [2]; at 3.7 µM 4% | [2]; at 11.0 µM 8% | [2]; at 33.0 µM 13% | [2]; at 100.0 µM 10% | [3]; at 1.2 µM -4% | [3]; at 3.7 µM -3% | [3]; at 11.0 µM 4% | [3]; at 33.0 µM 6% | [3]; at 100.0 µM 22% | [5]; at 1.2 µM 2% | [5]; at 3.7 µM 2% | [5]; [17] -1% | [5]; at 11.0 µM 17% | [5]; at 33.0 µM 4% | [5]; [18] 46% | [5]; at 100.0 µM 32% | [6]; at 1.2 µM -2% | [6]; at 3.7 µM 0% | [6]; [17] -15% | [6]; at 11.0 µM 3% | [6]; at 33.0 µM 8% | [6]; [18] 3% | [6]; at 50.0 µM 25.1% | [6]; at 100.0 µM 26% | [14]; at 1.2 µM 4% | [14]; at 3.7 µM 11% | [14]; at 11.0 µM 24% | [14]; at 33.0 µM 40% | [7]; [17] 19% | [7]; [18] 40% | [15]; at 1.2 µM -5% | [15]; at 3.7 µM -5% | [15]; at 11.0 µM -1% | [15]; at 33.0 µM 16% | [15]; at 100.0 µM 42% | [8]; [17] -16% | [8]; [18] 39% | [8]; at 50.0 µM 21.9% | [9]; at 1.2 µM -4% | [9]; at 3.7 µM -2% | [9]; [17] -6% | [9]; at 11.0 µM -29% | [9]; at 33.0 µM 31% | [9]; [18] 46% | [9]; at 100.0 µM 35% | [10]; at 1.2 µM -1% | [10]; at 3.7 µM 3% | [10]; at 11.0 µM 7% | [10]; at 33.0 µM 23% | [10]; at 100.0 µM 40%
